Compound activity as filed in PubChem BioAssay.
A selection: hits, their analogues and other compounds. The true share with any hit is near 4.1%.
GRIN3A LBD mod: binders of NR3A ligand-binding domain, primary screen, biophysical, differential scanning fluorimetry, uHTS. Glutamate receptor ionotropic, NMDA 3A (GRIN3A) ligand-binding domain. 340,000 tested, 2.5% active. NR3A LBD differential scanning fluorimetry, Tm shift; 0% = protein alone, 100% = glycine-bound protein. Tm shift relative to glycine control, % at 25 µM;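 active = melting temperature shift of at least 10% of the positive control shift, at one fixed dose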
MPTP inh: mitochondrial permeability transition pore inhibitors, primary screen, biochemical, isolated mouse mitochondria, absorbance; inhibition, % at 10 µM; 360,000 tested, 1.4% active; Ca2+ swelling absorbance, 30 min;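 active = inhibition of 50% or more, scaled per plate between neutral and stimulator controls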;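 note: 0% = DMSO wells given calcium and 100% = 1 mM EGTA wells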
p-CIP stab down: p/CIP-EGFP fusion destabilizers, primary screen, fluorescence, F442A cells; decrease of EGFP signal, % at 10 µM; 16 h; Q05BA5; 290,000 tested, 0.01% active;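 active = EGFP signal decrease of at least 30% at 10 µM or well 3 SD below plate mean, unless failing retest; inactive = the rest, including hits failing retest or dose response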
MIN6 prolif: inducers of MIN6 beta-cell proliferation, primary screen, ATP luminescence, uHTS. AID 2380, 2010. MIN6 cells proliferation, ATPlite luminescence, 48 h; cells starved in 0.2% serum; 100% = growth in 10% serum. proliferation, % at 10 µM. 330,000 tested, 0.29% active;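 active = compounds whose signal lies at least 3.5 SD above the mean of all wells on their plate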;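 note: 0% = DMSO-treated cells in low-serum medium and 100% = 10% serum control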
FAS-TE inh: FAS thioesterase domain inhibitors, primary screen, biochemical, fluorescence intensity, uHTS | recombinant FAS-TE, OMFH fluorogenic substrate, fluorescence endpoint | 360,000 tested, 0.67% active | inhibition, % at 15 µM | AID 602261, 2012;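 active = compounds whose normalised, plate-corrected inhibition of enzyme fluorescence in the single-dose primary screen is 50% or more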;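 note: 0% = DMSO with enzyme and 100% = substrate without enzyme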
Target sequence (P49327 whole entry, looked up, the tested form may be a part): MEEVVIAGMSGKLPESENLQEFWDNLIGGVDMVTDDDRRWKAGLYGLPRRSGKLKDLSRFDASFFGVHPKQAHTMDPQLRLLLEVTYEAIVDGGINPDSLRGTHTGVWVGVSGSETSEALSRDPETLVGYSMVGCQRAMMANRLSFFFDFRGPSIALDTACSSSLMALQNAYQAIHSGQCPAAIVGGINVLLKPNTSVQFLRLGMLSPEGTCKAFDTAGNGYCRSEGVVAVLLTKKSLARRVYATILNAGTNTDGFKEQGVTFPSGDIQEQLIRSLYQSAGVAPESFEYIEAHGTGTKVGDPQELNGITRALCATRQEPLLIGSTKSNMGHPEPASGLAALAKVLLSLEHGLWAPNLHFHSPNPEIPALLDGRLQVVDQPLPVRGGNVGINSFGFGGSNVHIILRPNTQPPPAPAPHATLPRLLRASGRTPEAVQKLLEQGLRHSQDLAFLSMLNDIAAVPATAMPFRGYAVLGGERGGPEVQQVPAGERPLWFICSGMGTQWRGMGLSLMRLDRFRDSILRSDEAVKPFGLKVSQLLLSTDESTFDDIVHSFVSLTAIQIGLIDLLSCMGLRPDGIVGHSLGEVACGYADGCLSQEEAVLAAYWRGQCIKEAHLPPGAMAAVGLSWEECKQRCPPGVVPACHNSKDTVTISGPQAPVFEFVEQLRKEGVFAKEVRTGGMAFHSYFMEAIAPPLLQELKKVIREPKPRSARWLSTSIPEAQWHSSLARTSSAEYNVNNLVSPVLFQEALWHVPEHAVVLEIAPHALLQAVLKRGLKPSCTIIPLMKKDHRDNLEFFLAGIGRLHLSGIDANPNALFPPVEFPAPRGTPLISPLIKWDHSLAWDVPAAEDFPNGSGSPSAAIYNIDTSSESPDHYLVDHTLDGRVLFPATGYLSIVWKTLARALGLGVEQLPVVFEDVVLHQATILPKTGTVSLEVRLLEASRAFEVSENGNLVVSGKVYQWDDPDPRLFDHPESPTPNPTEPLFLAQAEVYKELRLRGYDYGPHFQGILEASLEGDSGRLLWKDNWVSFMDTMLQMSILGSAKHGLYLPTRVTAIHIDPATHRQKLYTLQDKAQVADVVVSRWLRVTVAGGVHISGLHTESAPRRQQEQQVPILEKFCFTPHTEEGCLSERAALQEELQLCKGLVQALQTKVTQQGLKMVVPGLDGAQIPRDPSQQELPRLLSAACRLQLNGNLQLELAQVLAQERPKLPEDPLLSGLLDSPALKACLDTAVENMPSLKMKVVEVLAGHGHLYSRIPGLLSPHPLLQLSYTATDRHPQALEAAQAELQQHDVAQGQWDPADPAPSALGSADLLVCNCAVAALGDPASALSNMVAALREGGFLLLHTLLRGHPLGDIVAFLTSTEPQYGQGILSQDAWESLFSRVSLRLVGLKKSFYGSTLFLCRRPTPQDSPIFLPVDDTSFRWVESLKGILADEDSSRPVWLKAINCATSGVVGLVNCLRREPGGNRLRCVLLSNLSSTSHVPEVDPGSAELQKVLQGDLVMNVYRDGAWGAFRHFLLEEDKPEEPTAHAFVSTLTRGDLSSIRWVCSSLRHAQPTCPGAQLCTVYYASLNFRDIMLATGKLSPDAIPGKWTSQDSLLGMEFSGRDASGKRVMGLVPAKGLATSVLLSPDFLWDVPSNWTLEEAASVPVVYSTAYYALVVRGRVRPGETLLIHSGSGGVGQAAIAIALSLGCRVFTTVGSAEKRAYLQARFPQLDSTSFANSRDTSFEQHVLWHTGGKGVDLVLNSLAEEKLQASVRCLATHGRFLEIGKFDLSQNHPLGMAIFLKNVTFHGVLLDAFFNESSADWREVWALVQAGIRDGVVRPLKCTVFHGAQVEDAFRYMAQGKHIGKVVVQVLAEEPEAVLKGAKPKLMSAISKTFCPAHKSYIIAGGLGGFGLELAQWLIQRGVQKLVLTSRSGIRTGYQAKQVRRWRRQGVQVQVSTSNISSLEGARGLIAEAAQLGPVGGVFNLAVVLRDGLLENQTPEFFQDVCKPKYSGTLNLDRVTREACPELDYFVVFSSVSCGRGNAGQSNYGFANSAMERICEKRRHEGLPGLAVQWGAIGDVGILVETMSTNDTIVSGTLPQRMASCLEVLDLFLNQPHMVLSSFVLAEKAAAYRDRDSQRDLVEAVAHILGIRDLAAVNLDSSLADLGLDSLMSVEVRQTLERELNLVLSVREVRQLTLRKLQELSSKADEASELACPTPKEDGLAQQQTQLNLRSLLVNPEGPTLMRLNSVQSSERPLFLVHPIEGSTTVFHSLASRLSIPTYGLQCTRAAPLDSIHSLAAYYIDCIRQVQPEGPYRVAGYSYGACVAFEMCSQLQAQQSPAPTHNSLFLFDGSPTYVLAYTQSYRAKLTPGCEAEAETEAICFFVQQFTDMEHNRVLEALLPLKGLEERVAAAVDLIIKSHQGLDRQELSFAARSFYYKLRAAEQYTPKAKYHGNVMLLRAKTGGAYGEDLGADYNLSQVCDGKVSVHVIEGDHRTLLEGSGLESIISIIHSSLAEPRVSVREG
Rh123 counter: fluorescence retest of MPTP screen hits in isolated mitochondria, single concentration; shares compounds with MPTP inh; membrane potential, Rhodamine 123 fluorescence; inhibition, % at 10 µM; 5,000 tested, 78% active; AID 624504, 2012; in the data active = inhibition above about 22%;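 note: 0% = DMSO vehicle and 100% = positive control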
MPTP swell DR: mitochondrial permeability transition pore inhibitors, dose response, biochemical, absorbance, uHTS hits. shares compounds with MPTP inh. IC50, µM. 780 tested, 58% active. isolated mitochondria swelling; in the data active = IC50 below about 20 µM
MPTP cs DR: fluorescent counter-screen in isolated mitochondria, dose response, counter-screen for MPTP inhibitor project, biochemical, fluorescence, uHTS hits | isolated mitochondria counterscreen, fluorescence read-out | 780 tested, 49% active | shares compounds with MPTP inh | IC50, µM | AID 651564, 2012; in the data active = IC50 below about 80 µM
* = called active by the depositor; i = inactive; / = not tested or not shown.

SMILES	GRIN3A LBD mod	MPTP inh	p-CIP stab down	MIN6 prolif	FAS-TE inh	Rh123 counter	others
O=C(C[C@H]1C[C@H](C(=O)N2CCOCC2)[C@@]2(CCC3CCCC3)c3[nH]c4cc(-c5ccco5)ccc4c3CCN2C1=O)NCc1cccc(C(F)(F)F)c1	3.0	-2.3	/	/	31.3	/
O=C(Nc1ccc(OC(F)(F)F)cc1)N1CCc2nc(NCc3cccc(Oc4ccccc4)c3)ncc2C1	/	91.8*	/	/	-13.3	95.7*
COC(=O)C[C@@H]1C=C[C@@H](NS(=O)(=O)c2ccc(OC)cc2)[C@@H](CO)O1	/	-0.3	/	/	/	/
COc1cc(Cl)c(C)cc1NC(=O)c1ccc(NS(=O)(=O)c2ccc(F)c(F)c2)cc1	31.6*	51.2*	-10.5	-5.7	9.9	60.2*
O=C(CC1SC(=Nc2cccc3ccccc23)N(Cc2ccccn2)C1=O)Nc1ccccc1Br (stereo not given)	-1.5	-4.9	-3.8	-1.6	44.5	/
COc1ccc(CCNC(=O)C23CN(Cc4ccccc4)CC2C(c2cccc([N+](=O)[O-])c2)=NO3)cc1 (stereo not given)	-2.5	-1.4	-3.3	-4.5	38.3	/
Cc1cc(C(=O)CSc2nc3ccccc3[nH]2)c(C)n1CC1CCCO1 (stereo not given)	2.0	71.4*	-26.6	-5.3	-5.2	84.8*
S=C(Nc1ccccc1Cl)Nc1ccc(Cl)cc1Cl	-0.4	14.2	-11.1	-4.9	-5.1	/
CSc1nc2ccc(NS(=O)(=O)c3cccc(Cl)c3Cl)cc2s1	16.1*	59.7*	0.7	-4.3	16.8	64.5*
COCc1c(C#N)c(NCc2cc(OC)c(OC)c(OC)c2)nc(C)c1[N+](=O)[O-]	0.2	75.4*	-9.7	-1.9	34.1	33.7*
O=C(Nc1ccc(Cl)cc1)Nc1ccccc1CC[N+](=O)[O-]	-4.0	83.2*	-7.9	-1.4	6.8	85.4*
COc1ccc(-c2noc(CCC(=O)NCCCN3CCC(Cc4ccccc4)CC3)n2)cc1	0.1	62.8*	2.9	-3.7	-4.8	41.9*
CNCCC1Sc2ccccc2Oc2ccccc21 (stereo not given)	-0.3	61.2*	-0.8	-4.1	-1.3	-5.7	MPTP swell DR=10.5*;MPTP cs DR=>80
COc1ccc(CCNC(=O)c2cc(-c3ccccc3O)n[nH]2)cc1OC	-6.5	6.2	3.4	1.3	-4.7	/
COc1cc(CNCc2c[nH]c3ccccc23)cc(OC)c1	0.5	59.6*	-9.7	-2.9	-0.9	0.6	MPTP swell DR=6.29*;MPTP cs DR=52.7*
COc1ccc(C(=O)Nc2ccc(S(=O)(=O)Nc3cc(C)nc(C)n3)cc2)c(OC)c1	5.2	-6.7	-20.5	-0.1	0.5	/
Cc1ccc(/C=N/NC(=O)NN(C)c2ncc(C(F)(F)F)cc2Cl)cc1	0.1	-0.9	-10.9	-1.7	2.7	/
COc1ccc(C(=O)NCc2ccncc2)cc1S(=O)(=O)N1CCOCC1	-2.2	-1.7	/	-3.3	-5.1	/
Cc1ccc2nc(C)c(CN3CCN(c4ccc([N+](=O)[O-])cc4Cl)CC3)n2c1	/	87.9*	-38.2	0.0	7.3	101.8*
S=C(NCc1ccc2c(c1)OCO2)NC1CCN(Cc2ccccc2)CC1	0.5	74.2*	-18.1	-0.8	-2.6	4.5	MPTP swell DR=10.9*;MPTP cs DR=53.7*
CCCCC(CC)C(=O)Nc1ncc([N+](=O)[O-])s1 (stereo not given)	-12.7	97.7*	-8.0	-6.5	8.5	100.0*
CC1CCc2nc(NC(=O)CN3CCN(Cc4ccc5c(c4)OCO5)CC3)sc2C1 (stereo not given)	-1.0	56.5*	-7.7	-5.7	10.4	6.9	MPTP swell DR=i;MPTP cs DR=46.1*
CC1CCN(C(=O)C(NS(=O)(=O)c2cccc3nsnc23)C(C)C)CC1 (stereo not given)	-1.6	-1.9	-0.2	2.0	-6.5	/
COC(=O)/C=C1/SC(=Nc2ccc(Cl)c(Cl)c2)NC1=O	17.7*	58.4*	-1.8	-3.4	2.0	24.9*
CCC(C(=O)NC1CCCCCC1)n1nc(C)c2c(C)n(-c3ccccc3)nc2c1=O (stereo not given)	-3.0	0.1	-10.4	-1.0	7.4	/
SMILES	GRIN3A LBD mod	MPTP inh	p-CIP stab down	MIN6 prolif	FAS-TE inh	Rh123 counter	others
c1csc(C2Nc3ccccc3-c3nc4ccccc4n32)c1 (stereo not given)	24.3*	51.5*	-6.1	0.0	-2.5	74.5*
CSc1nc(Oc2ccccc2)c2sccc2n1	-1.2	0.3	5.1	7.0	14.4	/
COc1ccc(Br)cc1/C(C)=N/NC1=NCCN1	-1.4	105.0*	0.7	1.9	-80.0	30.7*
O=C1c2ccccc2C2(c3cc(C(F)(F)F)cc(C(F)(F)F)c3)NCCN12 (stereo not given)	-0.3	1.3	-2.0	/	-0.6	/
O=C1N2CCSC2=NC1(NS(=O)(=O)c1ccccc1)C(F)(F)F (stereo not given)	-0.9	-0.6	-0.7	-0.8	-10.0	/
O=C(C1CCC1)N1CCc2cc(S(=O)(=O)Nc3ccc4c(c3)OCCO4)ccc21	-17.3	65.3*	-20.8	0.8	5.5	81.3*
Cc1ccc(NC(=O)c2ncn(CCCNCC3CCCCC3)n2)cc1C	/	-0.7	/	/	-7.6	/
COc1ccc(NC(=O)c2c(Nc3ccccc3)sc(C(=O)c3ccc(F)cc3)c2N)cc1	0.3	92.1*	-32.1	-5.8	5.8	82.6*
COc1ccc(NC(=O)C2(C)Cc3c(-c4cccc(C(N)=O)c4)ccnc3O2)cc1 (stereo not given)	/	0.3	/	/	-5.8	/
O=C(NCc1ccccc1)C1C(c2ccccc2)=Nc2ccccc2N1C(=O)c1cccnc1 (stereo not given)	/	0.2	/	/	/	/
CCCCC(=O)Nc1ccc(C(=O)NNC(=O)c2ccc(C)c(Br)c2)cc1	1.9	9.3	-5.7	-2.1	-12.0	/
CCNC(=O)C[C@@H]1C=C[C@@H](NS(=O)(=O)c2ccc(F)cc2)[C@@H](CO)O1	/	-0.7	/	/	/	/
COc1ccc(NC(=O)C2Cc3c(-c4ccc(Cl)cc4)ccnc3O2)cc1OC (stereo not given)	/	69.9*	/	/	8.4	79.8*
Cc1cc(C)c(-c2csc(Cc3nc(-c4cc5ccccc5oc4=O)cs3)n2)cc1C	1.9	53.1*	1.0	-3.9	20.3	9.7	MPTP swell DR=6.29*;MPTP cs DR=7.84*
Cc1nc(-c2cccc(NC(=O)c3ccc(Br)o3)c2)cs1	5.4	-1.1	-9.2	1.8	4.8	/
O=C(Nc1ccc(Cl)cc1)Nc1nnc(-c2ccncc2)s1	20.5*	79.2*	-6.7	/	0.9	23.8*
CC1(C(=O)Nc2ccc3c(c2)OCO3)CCN1Cc1csc2ccccc12 (stereo not given)	/	0.6	/	/	25.9	/
CCNC(=O)C1(C)CCN(Cc2ccc(C#N)cc2)C1 (stereo not given)	/	0.5	/	/	-8.7	/
COc1cc2c(c(OC)c1OC)-c1ccc(NCc3ccccc3)c(=O)cc1C(NC(C)=O)CC2 (stereo not given)	/	-0.2	/	/	38.8	/
